FECH inh: human FECH heme synthesis enzyme inhibition; P22830; AID 1671448; 20,000 tested, 3.3% active; purified FECH, Ni-mesoporphyrin absorbance 550 nm; calls only at 10 µM (by protocol);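 active = enzyme reaction rate more than 3 SD below the solvent-only control wells on the same plate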;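 note: lower slope than DMSO wells means FECH inhibition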
Target sequence (P22830 whole entry, looked up): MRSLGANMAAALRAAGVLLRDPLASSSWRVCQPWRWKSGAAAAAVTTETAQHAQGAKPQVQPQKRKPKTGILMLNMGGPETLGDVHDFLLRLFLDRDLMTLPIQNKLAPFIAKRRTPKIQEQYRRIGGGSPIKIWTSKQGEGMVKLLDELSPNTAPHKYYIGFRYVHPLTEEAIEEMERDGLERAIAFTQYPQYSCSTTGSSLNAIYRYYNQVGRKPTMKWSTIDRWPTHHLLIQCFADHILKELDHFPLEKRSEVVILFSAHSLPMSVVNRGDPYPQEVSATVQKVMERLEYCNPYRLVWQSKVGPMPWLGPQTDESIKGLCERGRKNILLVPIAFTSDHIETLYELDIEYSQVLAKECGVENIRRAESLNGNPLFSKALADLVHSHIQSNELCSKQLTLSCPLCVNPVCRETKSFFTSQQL
Large screens that a line does not name were inactive. Shown is part of a subset that was picked to be rich in hits.

Cc1cc(C)n2nc(CN(C(=O)C3CCCCC3)c3cccc(Cl)c3)nc2n1	none
CN1CCN(Cc2cc(=O)n3[nH]c(-c4ccc(C(C)(C)C)cc4)nc3n2)CC1	none
COc1cc(NC(=O)N2CCC(n3cnc4cccnc43)CC2)cc(OC)c1	none
Cc1cc(C)n2nc(CN(C(=O)c3ccco3)c3ccc(F)cc3)nc2n1	FECH inh active
Cc1cccc(-c2nc3nc(CN4CCOCC4)cc(=O)n3[nH]2)c1	none
COc1ccccc1-c1nc(Cn2c(=O)c3cnc(-c4ccncc4)nc3n(C)c2=O)c(C)o1	none
Cc1cc(C)n2nc(CN(C(=O)c3cccc(Cl)c3)c3ccccc3)nc2n1	none
Cc1ccccc1C1=CCN(c2ncc(NS(=O)(=O)c3ccc(F)c(F)c3)cc2C(=O)O)CC1	none
Cc1cc(C)n2nc(CN(c3ccc(Cl)cc3)S(=O)(=O)c3ccccc3)nc2n1	FECH inh active
CC(C)(C)c1ccc(-c2nc3nc(CNc4ccccc4F)cc(=O)n3[nH]2)cc1	FECH inh active
COc1ccc(-c2cc(=O)[nH]c(SCc3nc(-c4ccccc4)oc3C)n2)cc1	none
CN1CCC(NC(=O)C2(N(C)CCc3ccccc3)Cc3ccccc3C2)C1=O (configuration not stated)	none
COc1ccc(CN2CCCN(CC(=O)Nc3ccc(OC)cc3)S2(=O)=O)cc1	none
CCCc1c(C)nc2ncnn2c1Sc1ccccc1NC(=O)c1cccc(Cl)c1	none
O=C(NC1CCCCC1)c1nc[nH]c1C(=O)NCc1cccc(C(F)(F)F)c1	FECH inh active
Cc1cccc(-n2cc(CN(C)C(=O)CN3CCCN(C)CC3)cn2)c1	none
CC(C)(C)c1ccc(-c2nc3nc(CNc4cccc(C(F)(F)F)c4)cc(=O)n3[nH]2)cc1	none
CCCc1cc(Sc2ccc(NS(=O)(=O)c3ccc(CC(C)C)cc3)cc2)n2ncnc2n1	none
COc1cc2c(cc1C)C(c1ccc(OCC(N)=O)c(Cl)c1)CC(=O)N2 (configuration not stated)	none
Cc1ccc(CN2CCN(CC(=O)Nc3cc(C)ccc3C)S2(=O)=O)cc1	none
CC(C)(C)c1ccc(-c2nc3nc(CN4CCc5ccccc5C4)cc(=O)n3[nH]2)cc1	FECH inh active
Cc1cccc(C(C(=O)NCc2nnc3n2CCC3)N(C)C)c1 (configuration not stated)	none
CSc1nc(-c2ccc(C)cc2)c(C#N)c(N2CCCc3ccccc32)n1	none
CCOC(=O)CCc1c(C)nc2nc(CNc3cc(Cl)ccc3OC)[nH]n2c1=O	none
Cc1cc(C(=O)NC(C(=O)O)c2c(C)n[nH]c2C)sc1-c1ccccc1 (configuration not stated)	none
Cc1ncnc(N2CCC(CO)(Cc3ccccc3Cl)CC2)c1C	none
COc1c(F)cc(-c2cccc3c2OC(CN)C3)cc1F (configuration not stated)	none
NC(=O)c1cccc(CC2CCN(C(=O)Cc3ccc(F)c(F)c3F)C2)c1 (configuration not stated)	none
O=C(Nc1ccc2ncsc2c1)c1cccc(CN2CCCC(O)C2)c1 (configuration not stated)	FECH inh active
Cc1ccc(C2(CN3CCCN(c4ccncc4)CC3)CCNCC2)nc1	none
CCOc1ccc(NC(=O)Nc2ccc(Sc3c(CC)c(C)nc4ncnn34)cc2)cc1	none
Cc1ccccc1NCc1cc(=O)n2[nH]c(-c3ccc(C(C)(C)C)cc3)nc2n1	FECH inh active
CC(C)c1ccc2c(c1)-c1ccccc1S(=O)(=O)N2CC(=O)N1CC(=O)Nc2ccccc21	none
CCCCNc1nc(Nc2ccc(OCC)cc2)c2cnn(-c3ccccc3)c2n1	none
CCC(=O)Nc1ccccc1-c1nnc(SCC(=O)Nc2ccc(C)cc2C)[nH]c1=O	none
c1cc(-c2cc(C3CCN(Cc4ccc(-c5ccn[nH]5)o4)C3)ccn2)ccn1 (configuration not stated)	none
CCOc1ccc(NC(=O)Nc2ccc(Sc3cc(CC)nc4nc(C)nn34)cc2)cc1	none
O=C(CCN1CCCCO1)N(Cc1ccccc1)Cc1nccs1	none
COc1ccc(N2CCCS2(=O)=O)cc1NC(=O)c1ccc(Cl)cc1	none
Cc1ccc(NCc2cc(=O)n3[nH]c(NCc4ccccc4)nc3n2)cc1C	none
CCOc1ccccc1CN(C(=O)c1cn(CC)c2nc(C)ccc2c1=O)C1CC1	none
O=C(c1cn[nH]n1)N1CCc2nnc(CCc3ccccc3)n2CC1	none
O=c1cc(CN2CCCCCC2)nc2nc(NCc3ccc(F)cc3)[nH]n12	none
CCc1ccccc1NCc1cc(=O)n2[nH]c(-c3ccc(C(C)(C)C)cc3)nc2n1	FECH inh active
CC(C)C(C(=O)NC1CCCC1)N1CCN(C)C(=O)C1=O (configuration not stated)	none
CCOc1ccc(NC(=O)CN2CCCN(Cc3cccc(C)c3)S2(=O)=O)cc1	FECH inh active
Cc1cc(C)n2nc(CN(C(=O)c3ccccc3C)c3ccccc3)nc2n1	none
COCc1noc(CCNc2nc(-c3ccccc3)nc3c2CCNC3)n1	none
Cc1ccc(C2=CC(c3ccccc3Cl)n3nc(NS(=O)(=O)c4ccccc4)nc3N2)cc1 (configuration not stated)	FECH inh active
COc1cccc(C(=O)Nc2nc3n(n2)C(c2ccccc2Cl)C=C(c2ccc(Cl)cc2)N3)c1 (configuration not stated)	none
Cc1cc2ncn(-c3ccc(=O)[nH]c3)c2cc1C	none
CCN1C(SCC(=O)Nc2cccc(C(F)(F)F)c2)=NS(=O)(=O)c2ccccc21	FECH inh active
NC(=O)c1cc2c(nc1-c1cc3ccccc3o1)CCC2	none
CCc1ccc(NS(=O)(=O)c2ccc(C(=O)N(C)C)s2)cc1	none
CCOCCCNC(=O)c1ccc(CN2C(=O)CCn3nc(-c4ccccc4)cc32)cc1	none
Cc1ccc(-c2cc(C(=O)Nc3ccc(S(N)(=O)=O)cc3)no2)cc1C	FECH inh active
COC(=O)CC1=CC(=O)N(CC(=O)Nc2cccc(C(F)(F)F)c2)c2ccccc2N1	none
CCc1cc(Sc2ccc(NC(=O)c3ccc(Br)cc3)cc2)n2ncnc2n1	none
CCc1noc(CN(CC)C(=O)C(C)n2cnc3ccccc32)n1 (configuration not stated)	FECH inh active
CCc1cccc(C)c1NS(=O)(=O)c1cc(C(=O)N2CCCC2)cs1	none
CCN(CC)C(=O)[C@@H]1C[C@H](N)CN1C(=O)c1ccc(=O)[nH]c1	none
COc1ccc(Cl)cc1NCc1cc(=O)n2[nH]c(NCc3ccccc3)nc2n1	none
CC(=O)N1c2ccc(S(=O)(=O)N3CCOCC3)cc2CC1C(=O)N1CCOCC1 (configuration not stated)	none
Cc1ccc(C)c(OCc2cc(C(=O)NCc3nnc4n3CCC4)no2)c1	FECH inh active
CCCc1cc(=O)n2[nH]c(CNc3cccc(Cl)c3)nc2n1	FECH inh active
Cc1cc(C(=O)N2CCN(C)C(=O)C2C)c2cnn(C(C)C)c2n1 (configuration not stated)	none
CCc1c(C)nc2ncnn2c1Sc1ccccc1NC(=O)c1ccc(OC)cc1	none
CN(Cc1cccc(Cn2cccn2)c1)Cc1nc(-c2cccnc2)no1	none
Cn1nccc1NC(=O)c1cccc(CN2CCC(Oc3ncccn3)CC2)c1	none
Cc1cc(C)n2nc(CN(C(=O)c3cccc(Cl)c3)c3ccc(F)cc3)nc2n1	none
Cc1ccccc1S(=O)(=O)NCCn1c(-c2ccccc2)nc2cccnc21	none
CC(C)C(=O)Nc1nc2n(n1)C(c1c(F)cccc1Cl)C=C(c1ccccc1)N2 (configuration not stated)	FECH inh active
COc1cccc(C(=O)Nc2ccc(C)c(OCc3cc(=O)n4cccc(C)c4n3)c2)c1	none
